Rows were chosen to be rich in hits. Some 11% of all compounds tested hit in one or more screens of this group.
Autophagy HCS: alters autophagy in cells; MEF GFP-LC3 puncta imaging; test concentration mostly 10 µM; calls only at 10 µM (by protocol); AID 463193; actives 0.98% (n = 190,000);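 active = percentage of spot-positive cells more than 3 SD above its plate mean, without a fluorescence outlier flag or 80% toxicity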;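 note: spot-positive cell cutoff set from DMSO-treated cells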
Ins promoter up: MIN6 insulin promoter up-regulation; MIN6 insulin promoter-GFP reporter, high-content imaging; hits give high values; z-score at 5 µM; actives 0.3% (n = 190,000); AID 1625;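 active = z-score above 3 at 5 µM with at least 500 cells counted in the well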
WT yeast gro inh: growth inhibition of WT yeast, mitochondrial fusion screen | mitochondrial fusion phenotypic screen, WT strain | inhibition, % at 10 µM | actives 2.1% (n = 190,000) | AID 1362; in the data active = inhibition above about 58%; tested in S. cerevisiae
Insulin prom inh: TRM-6 insulin promoter activity inhibition. inhibition, % at 2 µM. TRM-6 cells (human fetal islet line), insulin promoter-eGFP reporter, imaging; reporter expression induced with tamoxifen. actives 0.9% (n = 130,000). AID 1273;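 active = inhibition above the mean plus 3 SD, with well images judged a real hit on visual review, cut at about 60% in these data, passing the limit was not always enough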
L major viab: inhibitors of Leishmania major promastigote growth | AID 1063 | Leishmania major promastigotes, resazurin fluorescence viability | actives 9% (n = 200,000) | inhibition, % at 10 µM; in the data active = inhibition above about 50%;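 note: promastigotes grown with compound for 44 hours at 28 °C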
An asterisk follows results filed as active; i = inactive; ? = inconclusive; nt = no result given; + = active, no number.

SMILES | Autophagy HCS | Ins promoter up | WT yeast gro inh | Insulin prom inh | L major viab
CC(C)C(=O)Nc1ncc(Cc2ccc(Cl)cc2)s1 | i | 0.27 | 15 | 43 | 11
CC(C)NC(=O)c1ccccc1NC(=O)C1COc2ccccc2O1 (stereo not given) | i | nt | 2 | -275 | 55*
O=C(c1ccc2[nH]c3c(c2c1)CCCC3)N1CCN(c2ccc(F)cc2)CC1 | i | 0.07 | 74* | -16 | 60*
O=C(/C=C/c1cccc([N+](=O)[O-])c1)n1cnc2ccccc21 | i | 0.16 | 36 | -47 | -1
COc1cccc(-c2csc3nc[nH]c(=O)c23)c1 | i | 1.3 | -14 | 89* | 0
CCC(CO)n1c(SCc2cc([N+](=O)[O-])cc3c2OCOC3)nc2ccccc2c1=O (stereo not given) | i | -0.54 | 53 | 56 | 81*
COc1cc2c(cc1OC)-c1cc3ccc4c(c3c[n+]1CC2)OCO4 | i | 0.52 | 60* | 20 | 13
O=C1CC(N2CCN(C(c3ccccc3)c3ccccc3)CC2)C(=O)N1Cc1ccc(N2CCCC2=O)cc1 (stereo not given) | i | -0.32 | 9 | -3 | 98*
O=S(=O)(NCC(c1cccnc1)N1CCOCC1)c1ccccc1 (stereo not given) | i | 0.31 | 14 | 27 | -2
CC12CCC(C(=O)N(CSC(=S)N/N=C\c3ccccc3O)C1=O)C2(C)C (stereo not given) | i | nt | 35 | 70 | 85*
COc1ccccc1/C(O)=C(\C#N)c1nc2ccccc2[nH]1 | i | 0.96 | 1 | -27 | 3
O=C1CC(N2CCN(c3ccc(O)cc3)CC2)C(=O)N1Cc1cccs1 (stereo not given) | i | -0.17 | -17 | 31 | 16
CC(C)N(C(=S)NC1CC2CCC1C2)c1ccccc1 (stereo not given) | i | -2.7 | 65* | 27 | 15
Cc1ccc2nc(NC3=NCN(Cc4ccco4)CN3)nc(C)c2c1 | nt | nt | 2 | nt | nt
NC(=O)c1cc(Cc2ccccc2)sc1NC(=O)c1ccco1 | i | -0.23 | 72* | 23 | -1
N#Cc1ccc2c(c1)nc1ccccn12 | i | -0.24 | 15 | 79* | 3
CNCc1c(OCc2ccccc2F)ccc2ccccc12 | i | -0.9 | 5 | -11 | 56*
C(=C\c1nc(N2CCCCCC2)c2ccccc2n1)/c1ccccc1 | i | ? | 73 | nt | 86*
Oc1ccc(N=Nc2n[nH]c(-c3ccccc3)n2)cc1 | i | 0.77 | 9 | 3 | 12
CC1CC(C)CN(S(=O)(=O)c2ccc(C(=O)Nc3sccc3C(N)=O)cc2)C1 (stereo not given) | i | nt | 3 | nt | 14
Clc1ccc(-c2nnc(-c3ccccc3)c(N3CCSCC3)n2)cc1 | i | -1.5 | 65* | nt | 16
Cc1ccccc1/C(N)=N/OC(=O)N1c2ccccc2Sc2ccccc21 | i | -0.09 | 83* | nt | 93*
Fc1ccc(-c2csc3ncnc(Nc4ccc(N5CCOCC5)cc4)c23)cc1 | i | -0.52 | 38 | 17 | 65*
CC1(c2ccccc2)NC(=O)N(N)C1=O (stereo not given) | i | -0.07 | -2 | -79 | 2
Cc1ccc(NC(=S)NCC2CCCO2)cc1 (stereo not given) | i | -0.02 | 0 | -3 | 0
SMILES | Autophagy HCS | Ins promoter up | WT yeast gro inh | Insulin prom inh | L major viab
CCNC(=S)Nc1cc(OCC)c(NC(=O)c2ccco2)cc1OCC | i | 0.59 | 1 | -27 | 51*
O=C(O)CCCn1cc(NC(=O)COc2ccc([N+](=O)[O-])cc2)cn1 | i | -0.07 | 0 | nt | -3
CCOC(=O)CSc1ncnc2c(C(=O)OCC)c3n(c12)CCC3 | i | nt | 2 | 28 | -3
c1ccc(-n2cc(CN3CCCC(CN4CCCC4)C3)c(-c3ccc4c(c3)OCO4)n2)cc1 (stereo not given) | i | nt | -10 | -125 | 100*
CN(C)S(=O)(=O)c1cc(NC2CC(=O)N(c3ccc(F)cc3)C2=O)ccc1Cl (stereo not given) | i | 0.09 | -2 | 6 | 2
COc1ccc(C(=O)O/N=C(\N)c2ccncc2)cc1OC | i | 0.45 | 15 | 7 | 6
COc1cccc(Nc2nc3ccccc3n2C(C)C)c1 | i | 0.18 | 0 | 62* | 13
CCOc1ccc2[nH]c(=O)c(CN(Cc3cccs3)Cc3nnnn3C(C)(C)C)cc2c1 | i | 0.52 | 20 | nt | 73*
O=C(NC(=S)N1CCN(c2ccc(O)cc2)CC1)c1cccs1 | nt | -0.01 | nt | nt | nt
CCN(CC)C1=CC(=[N+]2CCCC2)CC(C)(C)C1 | i | -3.6 | -11 | 43 | 100*
COc1ccc2c(c1)CC/C(=C\c1ccc(OC)c(Cn3cccn3)c1)C2=O | i | 0.74 | 38 | -23 | 98*
COc1ccccc1/C=C/C=N/n1c(-c2ccc(Cl)cc2)n[nH]c1=S | nt | 0.05 | nt | nt | nt
C=CCOc1ccccc1CNCCCN1CCOCC1 | i | 0.31 | 10 | 32 | 0
COC(=O)C1=CN(C(C)C)C=C(C(=O)OC)C1c1cc2c(cc1Br)OCO2 | i | -0.16 | 6 | 10 | 100*
COc1ccc(NC(=O)c2ccc(COc3ccccc3Br)o2)cc1OC | i | -0.15 | 46 | nt | 1
CCC(C)c1ccc(NC(=S)NC(C)C2CCCO2)cc1 (stereo not given) | i | -1.8 | 66* | nt | 4
CC(C)Nc1nc(NC(C)C)nc(N(C)C(N)=O)n1 | i | 0.15 | 3 | 73* | -3
COc1cc(CN2CCC(C(=O)N3CCN(c4ccccc4F)CC3)CC2)ccc1O | i | nt | -8 | 43 | 63*
O=C1N2CCSC2=NC1(NS(=O)(=O)c1ccccc1)C(F)(F)F (stereo not given) | i | -0.92 | 2 | nt | -2
CC(=O)Nc1ccc(S(=O)(=O)NC2=C(N3CCN(c4ccc(F)cc4)CC3)C(=O)c3ccccc3C2=O)cc1 | i | -0.88 | 21 | -14 | 61*
C=CCn1c(SCC(=O)N2CC(=O)Nc3ccccc32)nc2scc(-c3ccccc3)c2c1=O | i | -1.3 | -14 | -17 | 94*
CCOC(=O)c1c(C)sc(Sc2ccc(Cl)cc2[N+](=O)[O-])c1OC | i | 0.53 | 76* | -55 | 28
CCN(c1ccccc1)S(=O)(=O)c1ccc(OC)c(NC(=O)CNC)c1 | i | -0.04 | -10 | 56 | 7
O=S(=O)(c1ccc(-c2nnc(SCc3ccccc3)o2)cc1)N1CCCC1 | i | nt | 12 | nt | 85*
CC(C)c1ccc(-n2c(-c3ccccc3)c[n+]3c2CCc2ccccc2-3)cc1 | + | ? | 49 | -75 | 100*
Cc1cc(C)cc(C(=O)Nc2ccc3[nH]c(=O)[nH]c3c2)c1 | i | nt | 4 | nt | -2
O=C(/C=C\c1ccc2c(c1)OCO2)Nc1nnc(SCC(=O)OCc2ccccc2)s1 | i | 0.25 | -5 | ? | 92*
O=C1NC(=O)/C(=C\c2ccccc2OCc2cccc([N+](=O)[O-])c2)N1 | i | -0.06 | -5 | -15 | 57*

Assay outcomes deposited in PubChem BioAssay by several laboratories.
